Laboratory results: PubChem BioAssay (EPA / NIEHS)
Several values for one entry are separate records, joined by “and”; a condition that tells them apart may be missing. Identical values can stand only once. Results filed as inconclusive are left out. A structure can be active in one record and inactive in another. Activity calls are given as the source filed them. Rule for the calls: active = hit-call score of the fitted dose curve at least 0.9, where 1 is the maximum; inconclusive = response in the unintended direction; inactive = score below 0.9.

Test: TOX21_p53_BLA_p5_viability: Viability Assessment in the Tox21 HCT-116 p53 Agonism Beta-lactamase Assay, Phase 5 (AID 2283600)
From the text: TOX21_p53_BLA_p5 is a cell-based, single-readout assay that uses HCT116, a human intestinal cell line, […] in a 1536-well plate.TOX21_p53_BLA_p5_viability is an assay readout measuring cellular ATP content and detected with CellTiter-Glo Luciferase-coupled ATP quantitation.TOX21_p53_BLA_p5_viability used a type of viability reporter where loss-of-signal activity can be used to understand changes in the cell viability. Furthermore, this assay endpoint can be referred to as a secondary readout, because this assay has produced multiple assay endpoints where this one serves a viability function. To generalize the intended target to other relatable targets, this assay endpoint is annotated to the cell cycle intended target family, where the subfamily is cytotoxicity.
Thawing Method: Place 14 mL of pre-warmed thaw medium into a 15 mL of conical tub. Remove the vial of cells to be thawed from liquid nitrogen and thaw rapidly by placing at 37C in a water bath with gentle agitation for 1-2 minutes. Decontaminate the vial by wiping with 70% ethanol before opening in a biological safety cabinet. Transfer the vial contents drop-wise into 14 mL of thaw medium in a sterile 15-mL conical tub. Centrifuge cells at 900 rpm for 4 minutes and resuspend in thaw medium. Transfer contents to the T75 tissue culture flask containing Thaw Medium and place flask in a humidified 37C/5% CO2 incubator. Switch to growth medium at first passage.Propagation Method: Aspirate medium, rinse once in DPBS, add 0.25% Trypsin/EDTA and swirl to coat the cell evenly. Add an equal volume of Growth Medium to inactivate Trypsin after 2-3 minutes incubation at 37C. Centrifuge cells at 900 rpm for 4 minutes and resuspend in growth medium. Cell should be passage or fed at least twice a week.Assay Protocol: Harvest cells from culture in growth medium and resuspend in assay medium. 2.2 Dispense 4000 cells/5 uL/well into 1536-well black/clear bottom plates using a Multidrop dispenser. After the cells were incubated at 37C for 5 hours, 23 nL of compounds dissolved in DMSO were transferred to the assay plate by a PinTool resulting in a 217-fold dilution. Incubate the plates for 16 hours at 37C, 5% CO2. Add 1 uL of 6X LiveBLAzer FRET B/G (CCF4-AM) Substrate Mixture to each well using a BioRAPTR dispenser and incubate the plates at room temperature for 2 hours. Measure fluorescence intensity at 460 and 530 nm emission and 405 nm excitation by an Envision detector. Data is expressed as the ratio of 460nm/530nm emissions. Add 4 uL of Cell-titer Glo to each well using BioRAPTR and incubate the plates at room temperature for […]. For cell viability readout that measures cytotoxicity, 4 ul/well of CellTiter-Glo reagent was added into the assay plates using a Flying Reagent Dispenser. After 30 min incubation at room temperature, the luminescence intensity in the plates was measured using a ViewLux plate reader.

Row | SMILES | outcome | AC50
1 | O=C(O)c1c(Cl)cccc1Cl | inactive | –
2 | Cc1cccc(C)c1Nc1ncccc1C(=O)O | inactive | –
3 | CCCCCCCCCOC(=O)c1ccc(O)cc1 | inactive | –
4 | CC(C)C[C@H](NC(=O)[C@H](Cc1ccccc1)NC(=O)c1cnccn1)B(O)O | – | 554 nM (active) and 442 nM (active)
5 | CO[C@H]1/C=C/O[C@@]2(C)Oc3c(C)c(O)c4c(O)c(cc(O)c4c3C2=O)NC(=O)/C(C)=C\C=C\[C@H](C)[C@H](O)[C@@H](C)[C@@H](O)[C@@H](C)[C@H](OC(C)=O)[C@@H]1C | inactive | –
6 | CC(=O)Nc1cccc(O)c1 | inactive | –
7 | C[C@H](CCC(=O)O)[C@H]1CC[C@H]2[C@@H]3CC[C@@H]4C[C@H](O)CC[C@]4(C)[C@H]3C[C@H](O)[C@]12C | inactive | 84.4 µM (active)
8 | O=C1C(c2[nH]c3ccccc3c2O)=Nc2ccccc21 | inactive | –
9 | O=C1OC(CN2CCOCC2)CN1N=Cc1ccc([N+](=O)[O-])o1 (stereo not given) | inactive | –
10 | Cc1ccc(C(C)NC(=O)[C@@H](NC(=O)OC(C)C)C(C)C)cc1 (stereo not given in full) | inactive | –
11 | C[C@@H](CN1CC(=O)NC(=O)C1)N1CC(=O)NC(=O)C1 | inactive | –
12 | CCOC(=O)CC(=O)OCC | inactive | –
13 | CC1(C)S[C@@H]2[C@H](NC(=O)[C@H](N)c3ccc(O)cc3)C(=O)N2[C@H]1C(=O)O | inactive | –
14 | C=CCCC=C | inactive | –
15 | CCCCCCCCCCCC(=O)N(CC)CC | inactive | –
16 | C1CCC(C(CC2CCCCN2)C2CCCCC2)CC1 (stereo not given) | – | 34 µM (active)
17 | CS(=O)(=O)Nc1cc2occ(NC=O)c(=O)c2cc1Oc1ccccc1 | inactive | –
18 | CC(=O)OC(C)(C)Cc1ccccc1 | inactive | –
19 | CS(=O)(=O)Nc1ccc([N+](=O)[O-])cc1Oc1ccccc1 | inactive | –
20 | Cc1cc(-c2ccc(N=Nc3c(S(=O)(=O)O)cc4cc(S(=O)(=O)O)cc(N)c4c3O)c(C)c2)ccc1N=Nc1c(S(=O)(=O)O)cc2cc(S(=O)(=O)O)cc(N)c2c1O | inactive | –

Row | SMILES | outcome | AC50
21 | CC(C)Oc1ccc2c(=O)c(-c3ccccc3)coc2c1 | inactive | –
22 | CCCCCCCCCCCCCCCBr | inactive | –
23 | CCOc1ccc(Cc2nccc3cc(OCC)c(OCC)cc23)cc1OCC | inactive | –
24 | N[C@@H](COP(=O)(O)O)C(=O)O | inactive | –
25 | O=C1Nc2ccc(Cl)cc2[C@@](C#CC2CC2)(C(F)(F)F)O1 | – | 38.3 µM (active)
26 | CC1(COc2ccc(CC3SC(=O)NC3=O)cc2)CCCCC1 (stereo not given) | – | 21.6 µM (active)
27 | CC(O)c1ccccc1 (stereo not given) | inactive | –
28 | CCN(CC)CCOc1ccc(-c2nc3cc(Cl)ccc3s2)cc1 | inactive | –
29 | CC(C)Cn1cnc2c(N)nc3ccccc3c21 | inactive | –
30 | N=C(N)n1cccn1 | inactive | –
31 | COc1ccc(C(=O)Nc2ccccc2CCC2CCCCN2C)cc1 (stereo not given) | inactive | –
32 | C#C[C@]1(O)CC[C@H]2[C@@H]3CCc4cc(OC5CCCC5)ccc4[C@H]3CC[C@@]21C | – | 37.8 µM (active)
33 | CCC(COC(=O)CCS)(COC(=O)CCS)COC(=O)CCS | inactive | –
34 | CCCCC(=O)OCC(=O)[C@]1(O)Cc2c(O)c3c(c(O)c2[C@@H](O[C@H]2C[C@H](NC(=O)C(F)(F)F)[C@H](O)[C@H](C)O2)C1)C(=O)c1c(OC)cccc1C3=O | inactive | –
35 | O=C(O)c1ccc[n+]([O-])c1 | inactive | –
36 | O=C(O)CCC(=O)c1ccc(-c2ccccc2)cc1 | inactive | –
37 | NC(=O)c1ccccc1C(N)=O | inactive | –
38 | COc1ccc2cc(CCC(C)=O)ccc2c1 | inactive | –
39 | O=[N+]([O-])c1cccc(S(=O)(=O)O)c1 | inactive | –
